Compound activity from PubChem BioAssay.
Sampled rows, rich in hits. Any-hit rate of the full collection: about 2.8%.
KKLEB cytotox: CF airway cell cytotoxicity counter-screen; activity change (cytotoxicity), % at 5 µM; 0.36% of 360,000 active; KKLEB CF airway cells viability, ATPlite luminescence, overnight; hits give low values; cells stimulated with P. aeruginosa culture filtrate;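 active = corrected activity change at or below -50% at 5 µM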
MITF TRPM1 inh: inhibitors of MITF-driven TRPM1 promoter in melanoma cells. AID 488899. inhibition, % at 12.5 µM. SK-MEL-5 TRPM1 promoter luciferase, 24 h. 0.83% of 330,000 active;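 active = mean inhibition across replicates of 60% or more, whatever share of single replicates reaches that level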
Beta2AR agonist: human beta-2 adrenergic receptor agonism by FAP; 0.43% of 340,000 active; AID 504454; P07550; Am2.2-beta2AR cells, FAP receptor internalization, flow cytometry; response, % (test concentration not listed);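 active = response above a set limit, near 3 SD of response in nonfluorescent compounds, cut at about 42% in these data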
Target sequence (P07550 whole entry, looked up): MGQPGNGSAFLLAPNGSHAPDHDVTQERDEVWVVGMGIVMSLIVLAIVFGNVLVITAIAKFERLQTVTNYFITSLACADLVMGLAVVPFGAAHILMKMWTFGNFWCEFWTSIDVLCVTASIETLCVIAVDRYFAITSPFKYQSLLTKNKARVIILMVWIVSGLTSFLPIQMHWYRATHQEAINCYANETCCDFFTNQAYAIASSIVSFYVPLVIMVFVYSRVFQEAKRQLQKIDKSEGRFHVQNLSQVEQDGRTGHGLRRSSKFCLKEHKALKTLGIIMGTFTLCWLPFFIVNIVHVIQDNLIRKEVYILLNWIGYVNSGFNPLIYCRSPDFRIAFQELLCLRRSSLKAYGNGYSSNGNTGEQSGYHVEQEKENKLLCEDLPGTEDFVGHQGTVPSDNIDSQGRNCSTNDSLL
HIF-2a block: HIF-2a inhibition. 786-0 RCC cells HIF-2a reporter, luciferase luminescence, overnight. 0.72% of 360,000 active. inhibition, % at 18.8 µM;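 active = inhibition of the luminescence signal of 40% or more relative to plate controls, in a single-dose primary screen at 18.75 µM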
Peg3 promoter: inhibitors of Peg3 promoter; HeLa PEG-Prom luciferase reporter, luminescence, overnight; inhibition, % at 20 µM; 1.7% of 360,000 active; AID 588405;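 active = inhibition of at least 50% at 20 µM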
CF NFkB block: blocks PAF-induced NF-kB reporter in cystic fibrosis cells; KKLEB NF-kB-GFP reporter, GFP fluorescence overnight; inhibition, % at 5 µM; AID 588850; 0.86% of 360,000 active;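 active = at least 50% inhibition at 5 µM, scaled per plate between neutral and stimulator controls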;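 note: PAF is a Pseudomonas aeruginosa culture filtrate used as stimulus; plate controls were PAF-stimulated DMSO wells for no effect and unstimulated DMSO wells for full effect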
Mdm2 MdmX conf: confirmation of inhibitors of human Mdm2/MdmX interaction, set 2. inhibition, % at 8 µM. SaOS-2 split-luciferase Mdm2/MdmX complementation, luminescence. AID 504601. shares compounds with HIF-2a block. 99% of 740 active;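 active = mean inhibition of the luminescence signal across two replicates at or above 26 percent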
HIF-2a conf: HIF-2a inhibition, single concentration confirmation; shares compounds with HIF-2a block; 786-0 RCC cells, HIF-2a luciferase reporter luminescence, overnight; inhibition, % at 18.8 µM; 56% of 1,800 active;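 active = mean inhibition across four replicates of at least 40 percent at the single tested concentration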
HIF-1a cs: HIF-1a inhibition counter-screen for HIF-2a hits; inhibition, % at 18.8 µM; shares compounds with HIF-2a block; 72% of 1,800 active; MiaPaCa-2 HIF-1a luciferase reporter, desferoxamine, overnight; AID 651589;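 active = mean inhibition of the reporter signal across four replicates at the single tested dose of 50% or more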
Starred values were filed as active, the others as inactive; / = no result shown.

SMILES	KKLEB cytotox	MITF TRPM1 inh	Beta2AR agonist	HIF-2a block	Peg3 promoter	CF NFkB block	HIF-2a conf	HIF-1a cs	others
Cc1cc(C(=O)OC(C)C(=O)N2CCc3ccccc32)ccc1[N+](=O)[O-] (stereo not drawn)	9.5	10.4	4.7	-13.8	-18.9	-38.8	/	/
Cc1c(C(=O)O)c2cc(O)ccc2n1-c1ccccc1	10.2	-0.6	-6.2	5.3	-12.8	-6.7	/	/
O=C(/C(=C\c1ccccc1)c1nc2ccccc2[nH]1)c1ccc(Cl)cc1	-14.0	19.8	14.6	63.9*	87.2*	42.1	-155.2	99.6*
COC(=O)CCS(=O)(=O)c1nc(-c2ccccc2)cc(C(F)(F)F)n1	-60.0*	94.0*	97.0*	87.6*	107.1*	87.0*	98.6*	107.0*	Mdm2 MdmX conf=103.2*
CCOC(=O)[C@]12CCCC=C1N(Cc1ccc3c(c1)OCO3)C(=O)[C@H](CC(=O)N1CCOCC1)C2	/	/	/	2.8	/	/	/	/
O=c1ccoc2ccccc12	0.6	/	/	14.1	-13.5	-5.3	/	/
O=C1NC(=O)C(c2ccccc2)(c2ccccc2)N1S(=O)(=O)c1ccccc1	6.4	/	/	16.2	-8.7	4.2	/	/
O=C(CCCN1C(=O)/C(=C\c2ccccc2)SC1=S)Nc1ccc(C(=O)O)cc1	-0.8	5.6	0.6	-1.6	-29.6	1.5	/	/
COc1cccc(S(=O)(=O)N2C[C@H](O)COC[C@H]3O[C@@H](CC(=O)N4CCN(C)CC4)CC[C@@H]32)c1	/	/	/	-2.6	/	/	/	/
CCOC(=O)CS(=O)(=O)c1nc(-c2ccc(F)cc2)cc(C(F)(F)F)n1	-43.9	99.4*	103.6*	93.4*	100.2*	85.0*	/	/	Mdm2 MdmX conf=99.5*
Cc1cccc(NC(=O)/C=C/c2ccc([N+](=O)[O-])s2)c1	-32.9	94.6*	-11.5	48.8*	107.4*	-27.3	-163.4	103.2*
CC(NC(=O)C12CC3CC(CC(C3)C1)C2)C(=O)N/N=C/C1=C(N2CCOCC2)C(=C\c2cccc([N+](=O)[O-])c2)/CC1 (stereo not drawn)	-1.3	14.1	-10.1	17.0	19.9	4.9	/	/
CC(C)COC(=O)N1CCCCC1c1cc(C(=O)NCc2ccccc2)no1 (stereo not drawn)	-5.1	/	/	8.1	8.2	13.6	/	/
O=C(NCCc1cccs1)c1ccc(CS(=O)Cc2cccc(Cl)c2)o1 (stereo not drawn)	3.4	/	/	3.6	5.6	-31.4	/	/
COc1ccc(-n2ccnc(SCC(=O)NC3CCCC3)c2=O)cc1	-16.6	11.0	6.3	-3.8	2.5	14.7	/	/
COc1cccc(-c2nnc(SCc3ccc(C#N)cc3)n2Cc2ccco2)c1	-7.2	5.1	4.0	44.0*	27.0	-2.6	31.5	40.9
CCCCC(=O)NC(c1ccc(Cl)cc1Cl)c1ccc2cccnc2c1O (stereo not drawn)	-8.1	44.5	15.5	-46.2	54.1*	-27.5	/	/	Mdm2 MdmX conf=84.7*
COc1ncnc2c1oc1nc(C(C)C)c3c(c12)CC(C)(C)OC3	-18.7	1.6	-20.8	0.9	1.8	18.8	/	/
CS(=O)(=O)c1nc(-c2ccc(Br)cc2)cc(-c2ccccc2)c1C#N	-66.2*	6.4	29.7	97.2*	112.6*	80.5*	20.3	100.4*	Mdm2 MdmX conf=103.2*
CC1(C(=O)Nc2ccc3c(c2)OCCO3)CSCC(=O)N1C1CC1 (stereo not drawn)	/	/	/	12.6	/	/	/	/
Cc1ccc(NC(=O)c2ccc(OCC3CCCO3)cc2)nc1 (stereo not drawn)	5.4	-78.8	-1.1	-165.4	-302.9	-12.2	/	/
CC(C)C(=O)N1CCN(c2ccc(NC(=O)c3ccc([N+](=O)[O-])o3)cc2)CC1	-46.7	92.3*	3.9	88.6*	111.6*	90.1*	54.4*	98.5*
CCc1ccc2c(c1)/C(=C/C(=O)c1cccs1)C(=O)N2	-24.2	70.1*	78.1*	74.7*	-24.5	24.0	60.8*	103.2*
C=C1C(=O)OC2C=C(CO)C3OC3C3OC3(C)CC(OC(=O)/C(=C/C)COC(C)=O)C12 (stereo not drawn)	-91.5*	84.5*	5.2	84.6*	106.3*	82.2*	92.5*	106.5*
COc1ccccc1-c1cnc(C(O)c2ccc(F)cc2C)[nH]1 (stereo not drawn)	3.2	/	/	4.3	11.4	-9.5	/	/
SMILES	KKLEB cytotox	MITF TRPM1 inh	Beta2AR agonist	HIF-2a block	Peg3 promoter	CF NFkB block	HIF-2a conf	HIF-1a cs	others
Cc1onc(-c2ccccc2)c1C(=O)OCC(=O)Nc1ccccc1Cl	0.0	/	/	1.7	-0.3	19.2	/	/
O=C(Nc1ccc(Cl)c(-c2nc3ccccc3[nH]2)c1)c1ccc2c(c1)OCO2	4.2	0.5	13.1	-50.9	-11.9	-22.1	/	/
CC1(c2nnnn2-c2ccc3c(c2)OCCO3)CCC(=O)N1C1CC1 (stereo not drawn)	/	/	/	-7.7	/	/	/	/
Nc1nc2ccc(S(=O)(=O)c3ccc4nc(N)sc4c3)cc2s1	-20.3	-1.6	0.8	47.7*	13.1	17.0	40.6*	-20.2
CCn1c(COc2cccc3ccccc23)nnc1SCC(=O)OC1CCCCC1	-6.3	-6.3	14.3	57.6*	9.9	17.2	14.0	-10.2
COc1ccccc1NC(=O)CCNC(=O)C1CCN(S(=O)(=O)c2ccccc2)CC1	10.6	/	/	0.6	1.2	-8.2	/	/
Cn1nnnc1Sc1ncnc2scc(-c3ccccc3Br)c12	-19.0	58.3	1.4	48.8*	79.0*	49.9	24.8	75.4*
Cc1cccc(Nc2ncnc(N)c2[N+](=O)[O-])n1	13.9	-15.9	1.9	-2.0	-34.5	28.8	/	/
CC1=CC(C)(C)Nc2ccc(OC(=O)c3cccnc3)cc21	-9.2	-2.3	11.1	75.0*	56.5*	38.2	86.5*	94.1*
CS(=O)c1nc(-c2ccc(Br)cc2)cc(-c2ccccc2)c1C#N (stereo not drawn)	-31.3	78.0*	99.5*	88.1*	106.0*	13.8	20.5	97.6*
CN1NC(c2ccccc2)NN(C)C1=O	-18.1	/	/	-38.4	2.9	-6.1	/	/
O=C(C1=C(O)C(=O)N(CCN2CCOCC2)C1c1cccc(Br)c1)c1cc2ccccc2o1 (stereo not drawn)	-5.6	7.9	26.8	15.4	-5.0	-2.4	/	/
COc1ccc(-c2cc3c(=O)n(CC(=O)NCCCN4CCN(Cc5ccccc5)CC4)ncn3n2)cc1	-41.2	-16.7	-0.4	-41.1	-75.2	2.9	/	/
CCN(CC)CC(=O)c1ccc(-c2ccccc2)cc1	12.3	-2.8	1.0	45.8*	-7.0	-7.1	7.4	27.7
